Tests used:
Test in all cases: SPOT peptide array binding signal intensity (averaged, normalized) (arbitrary units (background-subtracted, floor 0; scale differs between SH3 domains)); higher = stronger binding of the SH3 domain to the peptide
AgAbp1 = target: AgAbp1
In short: (§1)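 Binding signal is given in arbitrary units that differ between domains and is the normalized, background-subtracted spot intensity averaged across replicates. Each GST-SH3 fusion from one of four yeast species was made in E. coli BL21(DE3), purified on glutathione Sepharose and incubated at 10 μg/ml overnight at 4°C on cellulose-bound synthetic 15-mer peptides in which cysteines were replaced by serines. Detection used anti-GST antibody, an HRP anti-mouse secondary and luminol, followed by imaging and Genespotter quantification.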

AgBbc1 = target: AgBbc1
In short: as §1

AgBem1-D1 = target: AgBem1-D1
In short: as §1

AgBzz1-D1 = target: AgBzz1-D1
In short: as §1

AgBzz1-D2 = target: AgBzz1-D2
In short: as §1

AgCyk3 = target: AgCyk3
In short: as §1

AgFus1 = target: AgFus1
In short: as §1

AgHof1 = target: AgHof1
In short: as §1

AgHse1 = target: AgHse1
In short: as §1

AgLsb1 = target: AgLsb1
In short: as §1

AgLsb4 = target: AgLsb4
In short: as §1

AgMyo5 = target: AgMyo5
In short: as §1

AgNbp2 = target: AgNbp2
In short: as §1

AgRvs167 = target: AgRvs167
In short: as §1

AgSho1 = target: AgSho1
In short: as §1

AgSla1-D1-D2 = target: AgSla1-D1-D2
In short: as §1

AgSla1-D3 = target: AgSla1-D3
In short: as §1

CaAbp1-D1 = target: CaAbp1-D1
In short: as §1

CaAbp1-D2 = target: CaAbp1-D2
In short: as §1

CaBbc1 = target: CaBbc1
In short: as §1

CaBem1-D1 = target: CaBem1-D1
In short: as §1

CaBzz1-D1 = target: CaBzz1-D1
In short: as §1

CaBzz1-D2 = target: CaBzz1-D2
In short: as §1

CaCyk3 = target: CaCyk3
In short: as §1

CaFus1 = target: CaFus1
In short: as §1

CaHof1 = target: CaHof1
In short: as §1

CaHse1 = target: CaHse1
In short: as §1

CaLsb1 = target: CaLsb1
In short: as §1

CaLsb4 = target: CaLsb4
In short: as §1

CaMyo5 = target: CaMyo5
In short: as §1

CaNbp2 = target: CaNbp2
In short: as §1

CaRvs167 = target: CaRvs167
In short: as §1

CaRvs167-3 = target: CaRvs167-3
In short: as §1

CaSho1 = target: CaSho1
In short: as §1

CaSla1-D1-D2 = target: CaSla1-D1-D2
In short: as §1

CaSla1-D3 = target: CaSla1-D3
In short: as §1

ScAbp1 = target: ScAbp1
In short: as §1

ScBbc1 = target: ScBbc1
In short: as §1

ScBem1-D1 = target: ScBem1-D1
In short: as §1

ScBzz1-D1 = target: ScBzz1-D1
In short: as §1

ScBzz1-D2 = target: ScBzz1-D2
In short: as §1

ScCyk3 = target: ScCyk3
In short: as §1

ScFus1 = target: ScFus1
In short: as §1

ScHof1 = target: ScHof1
In short: as §1

ScHse1 = target: ScHse1
In short: as §1

ScLsb1 = target: ScLsb1
In short: as §1

ScLsb2 = target: ScLsb2
In short: as §1

ScLsb3 = target: ScLsb3
In short: as §1

ScLsb4 = target: ScLsb4
In short: as §1

ScMyo3 = target: ScMyo3
In short: as §1

ScMyo5 = target: ScMyo5
In short: as §1

ScNbp2 = target: ScNbp2
In short: as §1

ScPex13 = target: ScPex13
In short: as §1

ScRvs167 = target: ScRvs167
In short: as §1

ScSho1 = target: ScSho1
In short: as §1

ScSla1-D1-D2 = target: ScSla1-D1-D2
In short: as §1

ScSla1-D3 = target: ScSla1-D3
In short: as §1

SpAbp1-D1 = target: SpAbp1-D1
In short: as §1

SpBbc1 = target: SpBbc1
In short: as §1

SpBzz1-D1 = target: SpBzz1-D1
In short: as §1

SpBzz1-D2 = target: SpBzz1-D2
In short: as §1

SpCyk3 = target: SpCyk3
In short: as §1

SpHof1 = target: SpHof1
In short: as §1

SpHof1-2 = target: SpHof1-2
In short: as §1

SpHof1-3 = target: SpHof1-3
In short: as §1

SpHse1 = target: SpHse1
In short: as §1

SpLsb1 = target: SpLsb1
In short: as §1

SpLsb4 = target: SpLsb4
In short: as §1

SpMyo1 = target: SpMyo1
In short: as §1

SpNbp2 = target: SpNbp2
In short: as §1

SpPex13 = target: SpPex13
In short: as §1

SpRvs167 = target: SpRvs167
In short: as §1

SpSla1-D1-D2 = target: SpSla1-D1-D2
In short: as §1

SpSla1-D3 = target: SpSla1-D3
In short: as §1

## KRNRLKILLPFLEQS
AgAbp1
  SPOT peptide array binding signal intensity: 7
AgBbc1
  SPOT peptide array binding signal intensity: 1.75
AgBem1-D1
  SPOT peptide array binding signal intensity: 102
AgBzz1-D1
  SPOT peptide array binding signal intensity: 9
AgBzz1-D2
  SPOT peptide array binding signal intensity: 41
AgCyk3
  SPOT peptide array binding signal intensity: 0.5
AgFus1
  SPOT peptide array binding signal intensity: 1340
AgHof1
  SPOT peptide array binding signal intensity: 30.5
AgHse1
  SPOT peptide array binding signal intensity: 1380
AgLsb1
  SPOT peptide array binding signal intensity: 3.5
AgLsb4
  SPOT peptide array binding signal intensity: 126
AgMyo5
  SPOT peptide array binding signal intensity: 0.5
AgNbp2
  SPOT peptide array binding signal intensity: 102
AgRvs167
  SPOT peptide array binding signal intensity: 2.33
AgSho1
  SPOT peptide array binding signal intensity: 200
AgSla1-D1-D2
  SPOT peptide array binding signal intensity: 49.5
AgSla1-D3
  SPOT peptide array binding signal intensity: 12.5
CaAbp1-D1
  SPOT peptide array binding signal intensity: 342
CaAbp1-D2
  SPOT peptide array binding signal intensity: 154
CaBbc1
  SPOT peptide array binding signal intensity: 27
CaBem1-D1
  SPOT peptide array binding signal intensity: ≤ 0
CaBzz1-D1
  SPOT peptide array binding signal intensity: 5
CaBzz1-D2
  SPOT peptide array binding signal intensity: 66.8
CaCyk3
  SPOT peptide array binding signal intensity: 3
CaFus1
  SPOT peptide array binding signal intensity: 4760
CaHof1
  SPOT peptide array binding signal intensity: 0.5
CaHse1
  SPOT peptide array binding signal intensity: 57.2
CaLsb1
  SPOT peptide array binding signal intensity: 9.75
CaLsb4
  SPOT peptide array binding signal intensity: 21
CaMyo5
  SPOT peptide array binding signal intensity: 3
CaNbp2
  SPOT peptide array binding signal intensity: 742
CaRvs167
  SPOT peptide array binding signal intensity: 61.5
CaRvs167-3
  SPOT peptide array binding signal intensity: 828
CaSho1
  SPOT peptide array binding signal intensity: 1220
CaSla1-D1-D2
  SPOT peptide array binding signal intensity: 5
CaSla1-D3
  SPOT peptide array binding signal intensity: 136
ScAbp1
  SPOT peptide array binding signal intensity: 54
ScBbc1
  SPOT peptide array binding signal intensity: 2.5
ScBem1-D1
  SPOT peptide array binding signal intensity: 74
ScBzz1-D1
  SPOT peptide array binding signal intensity: 20.5
ScBzz1-D2
  SPOT peptide array binding signal intensity: 53
ScCyk3
  SPOT peptide array binding signal intensity: 102
ScFus1
  SPOT peptide array binding signal intensity: 1980
ScHof1
  SPOT peptide array binding signal intensity: 1.5
ScHse1
  SPOT peptide array binding signal intensity: 2110
ScLsb1
  SPOT peptide array binding signal intensity: 3
ScLsb2
  SPOT peptide array binding signal intensity: 5
ScLsb3
  SPOT peptide array binding signal intensity: 145
ScLsb4
  SPOT peptide array binding signal intensity: 9.5
ScMyo3
  SPOT peptide array binding signal intensity: 2.5
ScMyo5
  SPOT peptide array binding signal intensity: 2.25
ScNbp2
  SPOT peptide array binding signal intensity: 130
ScPex13
  SPOT peptide array binding signal intensity: 0.25
ScRvs167
  SPOT peptide array binding signal intensity: 18.2
ScSho1
  SPOT peptide array binding signal intensity: 1290
ScSla1-D1-D2
  SPOT peptide array binding signal intensity: 122
ScSla1-D3
  SPOT peptide array binding signal intensity: 3.25
SpAbp1-D1
  SPOT peptide array binding signal intensity: 114
SpBbc1
  SPOT peptide array binding signal intensity: 1.5
SpBzz1-D1
  SPOT peptide array binding signal intensity: 90
SpBzz1-D2
  SPOT peptide array binding signal intensity: ≤ 0
SpCyk3
  SPOT peptide array binding signal intensity: 3
SpHof1
  SPOT peptide array binding signal intensity: 142
SpHof1-2
  SPOT peptide array binding signal intensity: 14
SpHof1-3
  SPOT peptide array binding signal intensity: 624
SpHse1
  SPOT peptide array binding signal intensity: 1780
SpLsb1
  SPOT peptide array binding signal intensity: 1.5
SpLsb4
  SPOT peptide array binding signal intensity: 56
SpMyo1
  SPOT peptide array binding signal intensity: 5.5
SpNbp2
  SPOT peptide array binding signal intensity: 443
SpPex13
  SPOT peptide array binding signal intensity: 21
SpRvs167
  SPOT peptide array binding signal intensity: 7.5
SpSla1-D1-D2
  SPOT peptide array binding signal intensity: ≤ 0
SpSla1-D3
  SPOT peptide array binding signal intensity: 11

## YLTRPLPSTPNEDSR
AgAbp1
  SPOT peptide array binding signal intensity: 7
AgBbc1
  SPOT peptide array binding signal intensity: 39.5
AgBem1-D1
  SPOT peptide array binding signal intensity: ≤ 0
AgBzz1-D1
  SPOT peptide array binding signal intensity: 17.5
AgBzz1-D2
  SPOT peptide array binding signal intensity: ≤ 0
AgCyk3
  SPOT peptide array binding signal intensity: 42
AgFus1
  SPOT peptide array binding signal intensity: ≤ 0
AgHof1
  SPOT peptide array binding signal intensity: 13.2
AgHse1
  SPOT peptide array binding signal intensity: ≤ 0
AgLsb1
  SPOT peptide array binding signal intensity: 96
AgLsb4
  SPOT peptide array binding signal intensity: 853
AgMyo5
  SPOT peptide array binding signal intensity: 2.25
AgNbp2
  SPOT peptide array binding signal intensity: ≤ 0
AgRvs167
  SPOT peptide array binding signal intensity: 404
AgSho1
  SPOT peptide array binding signal intensity: 1790
AgSla1-D1-D2
  SPOT peptide array binding signal intensity: 1
AgSla1-D3
  SPOT peptide array binding signal intensity: ≤ 0
CaAbp1-D1
  SPOT peptide array binding signal intensity: 11
CaAbp1-D2
  SPOT peptide array binding signal intensity: 7
CaBbc1
  SPOT peptide array binding signal intensity: 134
CaBem1-D1
  SPOT peptide array binding signal intensity: ≤ 0
CaBzz1-D1
  SPOT peptide array binding signal intensity: 42
CaBzz1-D2
  SPOT peptide array binding signal intensity: 12.5
CaCyk3
  SPOT peptide array binding signal intensity: 8
CaFus1
  SPOT peptide array binding signal intensity: ≤ 0
CaHof1
  SPOT peptide array binding signal intensity: 69.8
CaHse1
  SPOT peptide array binding signal intensity: 28.5
CaLsb1
  SPOT peptide array binding signal intensity: ≤ 0
CaLsb4
  SPOT peptide array binding signal intensity: 406
CaMyo5
  SPOT peptide array binding signal intensity: ≤ 0

Source: the supplement of paper PMC4466140
